Screening results deposited in PubChem by several laboratories.
Rows were chosen to be rich in hits. Some 4.3% of all compounds tested hit in one or more screens of this group.
sPLA2-III inh – human group III sPLA2 inhibitors, primary screen, biochemical, QFRET, BODIPY PC-A2 liposome substrate | inhibition, % at 12.2 µM | QFRET BODIPY PC-A2 liposome hydrolysis, fluorescence | Group 3 secretory phospholipase A2 (Homo sapiens), Q9NZ20 | AID 743126, 2013 | 0.56% of 370,000 active;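 active = inhibition above mean plus 3 SD of compounds lying within the high and low control bounds, cut at about 19% in these data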;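 also: 0% = median of test compound wells and 100% = no enzyme DMSO wells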
ADAM17 inh – ADAM17 inhibitors, primary screen, biochemical, QFRET; inhibition, % at 6.95 µM; Disintegrin and metalloproteinase domain-containing protein 17 (Homo sapiens), P78536; 0.83% of 370,000 active; recombinant ADAM17, EDANS/DABCYL FRET peptide cleavage;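 active = inhibition above the mean of compounds lying between control limits plus 3 SD, set per campaign, cut at about 8.5% in these data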;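 also: 0% = DMSO-only wells as the low control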
Target sequence (P78536 215-824 limits assumed): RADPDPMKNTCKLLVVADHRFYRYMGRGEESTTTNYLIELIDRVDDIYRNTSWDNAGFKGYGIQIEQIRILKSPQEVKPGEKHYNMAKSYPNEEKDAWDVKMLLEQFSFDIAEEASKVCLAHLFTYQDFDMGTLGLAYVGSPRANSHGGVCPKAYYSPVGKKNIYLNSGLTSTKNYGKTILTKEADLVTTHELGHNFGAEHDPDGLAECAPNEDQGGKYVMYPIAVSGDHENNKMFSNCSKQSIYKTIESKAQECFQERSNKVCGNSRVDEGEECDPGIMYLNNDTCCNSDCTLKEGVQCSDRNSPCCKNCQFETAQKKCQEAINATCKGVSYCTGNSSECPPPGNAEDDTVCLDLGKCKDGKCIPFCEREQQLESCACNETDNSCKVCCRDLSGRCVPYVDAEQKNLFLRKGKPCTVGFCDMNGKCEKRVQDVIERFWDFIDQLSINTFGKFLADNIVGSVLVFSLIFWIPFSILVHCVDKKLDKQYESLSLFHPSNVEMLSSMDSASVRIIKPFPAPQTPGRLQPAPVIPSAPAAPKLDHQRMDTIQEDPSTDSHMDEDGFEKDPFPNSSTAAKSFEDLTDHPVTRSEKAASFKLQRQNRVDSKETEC
GRIN3A LBD mod – binders of NR3A ligand-binding domain, primary screen, biophysical, differential scanning fluorimetry, uHTS | Glutamate receptor ionotropic, NMDA 3A (GRIN3A) ligand-binding domain | NR3A LBD differential scanning fluorimetry, Tm shift; 0% = protein alone, 100% = glycine-bound protein | Tm shift relative to glycine control, % at 25 µM | 2.5% of 340,000 active;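 active = melting temperature shift of at least 10% of the positive control shift, at one fixed dose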
ADAM10 inh – human ADAM10 inhibitors, primary screen, biochemical, QFRET, HTS | Disintegrin and metalloproteinase domain-containing protein 10 (Homo sapiens), O14672 | recombinant ADAM10, EDANS/DABCYL FRET peptide cleavage, 3 h | inhibition, % at 7 µM | 0.62% of 370,000 active | AID 720582, 2013;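 active = inhibition above a per-campaign cutoff equal to the mean of compounds falling between control-based bounds plus 3 SD, cut at about 20% in these data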;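 also: 0% = DMSO wells while the 100% control is not disclosed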
FAS-TE inh – FAS thioesterase domain inhibitors, primary screen, biochemical, fluorescence intensity, uHTS | Fatty acid synthase (Homo sapiens), P49327 | recombinant FAS-TE, OMFH fluorogenic substrate, fluorescence endpoint | inhibition, % at 15 µM | 0.67% of 360,000 active;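 active = compounds whose normalised, plate-corrected inhibition of enzyme fluorescence in the single-dose primary screen is 50% or more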;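 also: 0% = DMSO with enzyme and 100% = substrate without enzyme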
* hit, by the source's call.

Results for COc1ccc(-c2csc(NC(=O)CSc3ccc(Br)cc3)n2)c(OC)c1 ?
sPLA2-III inh: -9; ADAM17 inh: 3; GRIN3A LBD mod: 12*; ADAM10 inh: 8; FAS-TE inh: 15

Results for O=C(NNc1ccc(C(F)(F)F)cc1[N+](=O)[O-])c1ccc(NS(=O)(=O)c2ccc(F)cc2)cc1 ?
sPLA2-III inh: -60; ADAM17 inh: 4; GRIN3A LBD mod: 22*; ADAM10 inh: 16; FAS-TE inh: 19

Results for CN(/N=C\c1ccc(O)c(O)c1)c1nc(-c2ccccc2)cc(-c2ccccc2)n1 ?
sPLA2-III inh: 6; ADAM17 inh: -8; GRIN3A LBD mod: 21*; ADAM10 inh: -47; FAS-TE inh: 21

Results for O=C(N/N=C/c1ccccc1O)C(=O)N1CCCCCC1 ?
sPLA2-III inh: -9; ADAM17 inh: -12; GRIN3A LBD mod: 11*; ADAM10 inh: -38; FAS-TE inh: 7

Results for COC(=O)/C(=C/c1c[nH]c2ccccc12)[N+](=O)[O-] ?
sPLA2-III inh: -11; ADAM17 inh: 0; GRIN3A LBD mod: 16*; ADAM10 inh: 0; FAS-TE inh: -5

Results for COCCCN1C(=O)[C@H](CC(=O)NCc2ccccc2)[C@]2(C(=O)OC)CCCCC=C12 ?
sPLA2-III inh: 3; ADAM17 inh: 1; ADAM10 inh: 5

What do the screens show for `CN1CCN(NC(=O)COc2cccc(C(F)(F)F)c2)CC1`?
sPLA2-III inh: 11; ADAM17 inh: -4; GRIN3A LBD mod: 13*; ADAM10 inh: -6; FAS-TE inh: -9

What do the screens show for `COc1ccc(/C=N/NC(=O)c2ccc(O)cc2O)cc1CSc1ccccn1`?
sPLA2-III inh: -27; ADAM17 inh: -9; GRIN3A LBD mod: 21*; ADAM10 inh: -33; FAS-TE inh: -2

What do the screens show for `C[C@]12CC(O)C3C(CCC4=CC(=O)CC[C@@]43C)C1CCC2c1csc(-c2ccccc2)n1` (some centres not stated)?
sPLA2-III inh: -2; ADAM17 inh: -8; GRIN3A LBD mod: 13*; ADAM10 inh: 4; FAS-TE inh: 42

Results for CC(C)CCNC(=O)[C@H]1COC(O)([C@H](Cc2ccccc2)NC(=O)[C@@H](NC(=O)OCc2ccccc2)C(C)C)CN1C (some centres not stated) ?
sPLA2-III inh: 3; ADAM17 inh: 2; ADAM10 inh: -3

What do the screens show for `N/C(=N\OC(=O)c1ccc2ccccc2c1)c1ccccn1`?
sPLA2-III inh: -4; ADAM17 inh: -16; GRIN3A LBD mod: -10; ADAM10 inh: -44; FAS-TE inh: 7

Results for CCCc1cn(-c2ccc3c(c2)[C@@]2(CC(=O)N(C)C2c2ccccc2)C(=O)N3CC(C)C)nn1 (some centres not stated) ?
sPLA2-III inh: 0; ADAM17 inh: 0; ADAM10 inh: -3

What do the screens show for `CCCCCc1ccc(-c2cn(CCc3c[nH]c4ccccc34)nn2)cc1`?
sPLA2-III inh: -15; ADAM17 inh: -1; GRIN3A LBD mod: 19*; ADAM10 inh: 2; FAS-TE inh: 12

What do the screens show for `COc1ccc(C(=O)Nn2c(C)nc3ccccc3c2=O)cc1`?
sPLA2-III inh: 19; ADAM17 inh: -7; GRIN3A LBD mod: 0; ADAM10 inh: 4; FAS-TE inh: -2

How did Cc1c(Cl)ccc2c(C(O)CBr)cc(-c3ccccc3)nc12 (configuration not stated) do in these assays?
sPLA2-III inh: -4; ADAM17 inh: 5; GRIN3A LBD mod: 32*; ADAM10 inh: -2; FAS-TE inh: 31

What do the screens show for `CC(C)(C)OC(=O)NCCCC[C@H](NC(=O)c1[nH]cnc1C(=O)Nc1ccc(Cl)cc1)C(=O)OC(C)(C)C`?
GRIN3A LBD mod: 0; FAS-TE inh: 76*

What do the screens show for `O=c1[nH]c2cc(Br)c(Br)nc2[nH]1`?
sPLA2-III inh: -3; ADAM17 inh: 0; ADAM10 inh: -7

How did COC(=O)[C@]1(C)N[C@H](CN(C)C(=O)Nc2ccc(OC)cc2)[C@@H]2C(=O)N(C)C(=O)[C@@H]21 do in these assays?
sPLA2-III inh: 2; ADAM17 inh: 0; GRIN3A LBD mod: 13*; ADAM10 inh: 5; FAS-TE inh: -8

How did O=C(NCc1ccco1)C1CCCN(S(=O)(=O)c2ccc(F)cc2)C1 (configuration not stated) do in these assays?
sPLA2-III inh: 0; ADAM17 inh: 3; ADAM10 inh: 10

How did COC(=O)C1=C(C)N(Cc2cccc(C(F)(F)F)c2)C(=NCc2ccc3c(c2)OCO3)NC1CCc1ccccc1 (configuration not stated) do in these assays?
sPLA2-III inh: 8; ADAM17 inh: -2; ADAM10 inh: -14

What do the screens show for `COc1ccccc1NC(=O)Nc1nc(CC(=O)Nc2cc(F)ccc2F)cs1`?
sPLA2-III inh: -12; ADAM17 inh: 4; GRIN3A LBD mod: 21*; ADAM10 inh: 13; FAS-TE inh: 22

How did O=C(COC(=O)c1n[nH]c2ccccc12)Nc1cccc(S(=O)(=O)N2CCOCC2)c1 do in these assays?
sPLA2-III inh: -34; ADAM17 inh: -4; GRIN3A LBD mod: 4; ADAM10 inh: -2; FAS-TE inh: -10

How did COc1ccc(Cn2c(SCc3cc(C)ccc3C)nc3cc(OC)c(OC)cc3c2=N)cc1 do in these assays?
sPLA2-III inh: -11; ADAM17 inh: 2; GRIN3A LBD mod: -3; ADAM10 inh: -3; FAS-TE inh: 38

What do the screens show for `Cc1nc2c(=O)[nH]c(=S)n(C)c2nc1C`?
sPLA2-III inh: 21*; ADAM17 inh: -1; GRIN3A LBD mod: 3; ADAM10 inh: 1; FAS-TE inh: -3

Results for CCCC/C=C1/[C@@H](C(C)C)N(Cc2ccc3c(c2)OCO3)C2=N[C@H](c3ccccc3)CC(=O)N21 ?
sPLA2-III inh: 6; ADAM17 inh: 4; ADAM10 inh: 9

How did Cn1cnc([N+](=O)[O-])c1Sc1nnc(-c2ccccc2)c(-c2ccccc2)n1 do in these assays?
sPLA2-III inh: 15; ADAM17 inh: -3; ADAM10 inh: -6

Results for O=C(Cc1c(F)c(F)c(F)c(F)c1F)Nc1nc(-c2ccccc2)cs1 ?
sPLA2-III inh: 9; ADAM17 inh: 0; GRIN3A LBD mod: 12*; ADAM10 inh: 2; FAS-TE inh: 23

What do the screens show for `Cc1cccc(OCC(=O)Nc2ccc(C(=O)Nc3ccccc3C(=O)O)cc2)c1`?
sPLA2-III inh: -15; ADAM17 inh: 6; ADAM10 inh: 1; FAS-TE inh: 17

Results for COc1ccc(CCNC(=O)c2nnn(CC(=O)Nc3ccccc3C)c2N)cc1OC ?
sPLA2-III inh: -5; ADAM17 inh: -1; GRIN3A LBD mod: 1; ADAM10 inh: 1; FAS-TE inh: -5
